# Screening results (PubChem)
# Sampled rows, rich in hits. Any-hit rate of the full collection: about 7.3%.
# Vaccinia Venus: qHTS for Stage-Specific Inhibitors of Vaccinia Orthopoxvirus: Venus Reporter Primary qHTS; actives 0.46% (n = 330,000); Vaccinia virus Venus reporter expression, fluorescence; Potency, µM (highest dose often 36.5 µM), without a hit: top-dose activity change, negative = inhibition, most hits filed as inhibitors; calls by dose curve; tested in A549 cells; also: potency is read from the fitted curve at half-maximal effect; nearly all actives have a fitted effect of over 30% in size
# Vaccinia mCherry: qHTS for Stage-Specific Inhibitors of Vaccinia Orthopoxvirus: mCherry Reporter Primary qHTS; Potency, µM (doses to about 36.5 µM), for inactives: at the top dose activity change, negative = inhibition, most hits filed as inhibitors; actives 0.63% (n = 310,000); AID 720579, 2013; Vaccinia virus mCherry reporter infection, fluorescence; calls by dose curve; tested in A549 cells; also: potency is read from the fitted curve at half-maximal effect; nearly all actives have a fitted effect of over 35% in size
# HCV inh: qHTS Assay for Inhibitors of Hepatitis C Virus (HCV). Huh7.5.1 HCVcc-Cre infection, luciferase reporter, 44 h. Potency, µM (doses to about 41.8 µM), inactives show at the highest dose activity change, negative = inhibition, hits mostly inhibitors. actives 3.4% (n = 340,000). AID 651820, 2012; active = well fitted inhibition curve with a large enough effect; inconclusive = small, poorly fitted or top-dose-only effect, or another doubt; inactive = no such curve, though single readings can be large or run the other way; also: potency is read from the fitted curve at half-maximal effect
#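 After 44 h co-culture of compound, cells and HCVcc-Cre (~0.5 moi), substrate is added for 15 min at room temperature and luciferase measured over 15 sec. Cells were seeded at 1,000/well and pre-cultured 4 h.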
# FMDV antiviral: High Throughput Screening for Foot and Mouth Disease Virus Antivirals | FMDV antiviral cell-based qHTS | Potency, µM (series often up to 57.9 µM), for the others: at the top dose activity change, negative = inhibition, usual class: inhibitors | actives 1.2% (n = 410,000) | AID 1159524, 2015; calls by dose curve; tested in HEK293T cells; also: read-out not given here; potency is read from the fitted curve at half-maximal effect; nearly all actives have a fitted effect of over 45% in size
# HCMV antiviral: qHTS Assay for inhibitors of the human cytomegalovirus (HCMV). activity change, negative = inhibition, % at 57.5 µM. HFF cells, HCMV-luciferase reporter, 72 h; stronger effect = lower value. actives 4.5% (n = 410,000). AID 1259415, 2018; in the data active = activity change below about -60%; inconclusive = no clear call, values can overlap the other calls; inactive = above about -39%
#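 Inhibition of viral replication was scored as loss of reporter luminescence in HFFs infected with HCMV-luciferase (MOI 1 PFU/cell) for 72 h; compounds tested at 2 doses, normalized to buffer and Salinomycin controls.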
# An asterisk follows results filed as active; i = inactive; ? = inconclusive; . = no result shown. % is scaled to controls: 0 for no effect and ±100 for the full control effect.
SMILES,Vaccinia Venus,Vaccinia mCherry,HCV inh,FMDV antiviral,HCMV antiviral
CC(C)CC(=O)NC(Nc1ccc([N+](=O)[O-])cc1)C(Cl)(Cl)Cl (centres undefined),?,?,?,32µM*,-27
Cc1[nH]c2ccccc2c1SCc1nnc(SCc2ccc(Cl)cc2)n1C,-24%,?,11µM*,1%,-12
COc1ccc2c3c(ccc2c1)C(=O)/C(=C/O)CC3,-3%,-22%,-32%,?,10
N#CC(c1ccc(Cl)cc1)c1ccc2c(C(F)(F)F)cc(C(F)(F)F)nc2n1 (centres undefined),14µM*,.,?,?,-106*
Cc1ccc(OCCn2cc(C(=O)c3ccco3)c3ccccc32)cc1C,-7%,-13%,.,-21%,-4
CCCNC(=O)C1(C)CCN1C(=O)c1ccccc1CCc1ccccc1 (centres undefined),-3%,-3%,.,0%,-61*
COc1ccc(CC(=O)Nc2nc(C)cs2)cc1,-2%,-14%,20%,41%,46
Cc1[nH]c(C)c2c(=O)n(Cc3ccc(Cl)cc3)ncc12,.,.,10%,-23%,?
CCCCCCN1C[C@H](O)[C@@H](n2cc(COC(=O)c3ccccc3)nn2)C[C@@H]1c1ccc(Cl)cc1,-18%,-12%,.,-19%,46
CCOC(=O)c1[nH]c2ccc(OC)cc2c1NC(=S)N1CCN(c2cccc(C)c2C)CC1,?,?,10µM*,0%,-12
CCOc1cccc(CC(=O)N2CCc3c([nH]c4ccccc34)C2c2ccc(Cl)cc2)c1OCC (centres undefined),-14%,i,.,-17%,-2
COc1ccc(C(C(=O)NC(C)(C)C)N(Cc2ccccc2)C(=O)CCC(=O)Nc2cc(C)on2)cc1 (centres undefined),.,.,-14%,11%,-64*
C#CCOCCOCCOCCNc1nc(N2CCN(C(=O)CCCCCCCCCCNC(=O)Cn3cc(CCCCCN)nn3)CC2)nc(N2CCN(C(=O)CCCCCCCCCCNC(=O)[C@H]([C@@H](C)CC)n3cc(CCCCN=C(N)N)nn3)CC2)n1,5.6µM*,?,?,0%,.
Cc1ccc(S(=O)(=O)CC(=O)Nc2ccccn2)cc1,-19%,-15%,5%,-2%,-63*
Cn1cccc1-c1cc(C(=O)N/N=C/c2ccccc2Cl)[nH]n1,.,.,-16%,22%,0
O=C(CCCn1c(=S)[nH]c2cc3c(cc2c1=O)OCO3)N1CCN(c2ccc(Cl)cc2)CC1,.,.,13µM*,?,-86*
COc1ccc(S(=O)(=O)n2ccnc2C)c(C)c1C,.,.,17%,7%,-28
C/C(CS(=O)(=O)c1ccc(Cl)cc1)=N/NC(N)=S,-16%,-10%,-14%,9%,-23
COc1ccc(NC(=O)c2cc([N+](=O)[O-])ccc2O)cc1,?,6.3µM*,?,6.3µM*,-102*
c1nc(SSc2ncc3n[nH]nc3n2)nc2n[nH]nc12,3%,43%,.,.,.
COc1ccc2sc(N(Cc3cccnc3)C(=O)C3CCCCC3)nc2c1,-24%,-28%,.,-17%,0
Cc1ccc(CNC(=O)C2CCC(CNS(=O)(=O)c3ccc(C)cc3)CC2)cc1 (centres undefined),-22%,i,.,9%,0
CCCC(=O)Nc1ccc2nc(SCCOc3ccccc3)sc2c1,-13%,-12%,.,-17%,-60*
COC(=O)c1cc(=O)c2c(C)nc(C(Cl)(Cl)Cl)nc2[nH]1,-21%,-8%,8%,?,-100*
OC(COc1ccccc1)CN1CCCCCC1 (centres undefined),-9%,-5%,-21%,-9%,-35
SMILES,Vaccinia Venus,Vaccinia mCherry,HCV inh,FMDV antiviral,HCMV antiviral
COc1cnc(-c2ccccn2)nc1NC(C)C,?,4.5µM*,?,10%,-101*
Cc1c(C(=O)OCC(=O)c2c(N)n(CC(C)C)c(=O)n(C)c2=O)oc2ccccc12,?,-6%,?,?,-64*
C=CCn1c(SCC(=O)Nc2ccc(C(=O)O)cc2)nc2sc(C)c(C)c2c1=O,.,.,16%,-18%,0
CN(N=Nc1cccc([N+](=O)[O-])c1)c1cccc([N+](=O)[O-])c1,.,.,?,45%,64
CCCC1(CCC)NC(=O)N(CC(=O)Nc2ccc(Cl)c(S(=O)(=O)N3CCOCC3)c2)C1=O,-16%,-24%,-16%,?,-11
COCCn1c(C)cc(O)c(C(c2ccccc2Cl)N2CCN(c3ccccc3)CC2)c1=O (centres undefined),-5%,-3%,.,-18%,-16
Cc1nn(-c2ccc3ccccc3c2)c(=O)c2ccccc12,-18%,1%,?,50%,71
O=C(CNC(=O)c1cccs1)OCC(=O)c1ccc([N+](=O)[O-])cc1,-4%,-6%,9%,6%,-65*
Cc1ccc2c(c1)Oc1ccc([N+](=O)[O-])cc1C(=O)N2,-5%,-10%,19%,-12%,-2
Cc1nc(-c2ccc(F)cc2)c(CC(=O)N2CCN(S(=O)(=O)c3cccc(F)c3)CC2)s1,-16%,-20%,-12%,-5%,-7
COc1ccc(NS(=O)(=O)c2cc(NC(=O)C3CCCO3)ccc2N2CCCC2)cc1 (centres undefined),-3%,i,11%,6%,-1
COC(=O)c1c(-c2ccc(OC)cc2)sc2ccc(N3CCOCC3)cc12,-8%,?,13µM*,25%,?
C[C@@H]1CN([C@@H](C)CO)C(=O)CCCn2cc(nn2)CO[C@H]1CN(C)C(=O)C1CCCCC1,.,.,.,.,-31
O=C1Nc2cc(C(=O)NCCN3CCCCCC3)ccc2S/C1=C\c1ccccc1,.,.,14µM*,-21%,-100*
CC(C)n1c(=O)c2ccccc2n1Cc1cn(Cc2cccs2)nn1,-6%,24%,.,-3%,-7
Cc1cccc(C)c1NC(=O)c1cn(-c2ccccc2)nc1-c1ccccc1,-15%,-1%,?,-20%,-64*
Nc1nonc1-n1nnc(C(=O)N/N=C/c2ccc(Br)cc2)c1CSC1=NCCS1,?,?,?,-54%,?
CCOC(=O)Cc1csc(NC(=O)C(CC(C)C)NC(=O)C2CCCCC2)n1 (centres undefined),.,.,14µM*,-19%,-36
CCOc1ccc(NC(=O)CN(C)C(=O)COc2cccc3c2OC(C)(C)C3)cc1OCC,.,.,?,-19%,35
CCN(CC(=O)NCc1ccc(F)cc1)C(=O)Cc1ccc(OC)cc1,-25%,-29%,0%,-2%,-7
Cc1ccc(-c2cc(-c3ccccc3)cc(-c3ccccc3)[n+]2-c2ccccc2)cc1,10µM*,8.9µM*,6.3µM*,7.1µM*,-99*
CCN1CCCc2cc(CN(CCN3CCOCC3)C(=S)Nc3cccc(C)c3)ccc21,-12%,?,-38%,-7%,-65*
